Assay outcomes deposited in PubChem by National Center for Advancing Translational Sciences (NCATS).
AmpC inh detg: qHTS Inhibitors of AmpC Beta-Lactamase (assay with detergent); P00811; AmpC hydrolysis of nitrocefin, absorbance 480 nm, 0.01% Triton; Potency, µM (titrated, usually from 114 µM), without a hit: at the top dose activity change, negative = inhibition, hits mostly inhibitors; 370,000 compounds, 0.041% hits; AID 485294, 2010;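 also: 0% = no-compound wells and -100% = no-enzyme wells; nearly all actives have a fitted effect of over 25% in size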
Target sequence (P00811 whole entry, looked up): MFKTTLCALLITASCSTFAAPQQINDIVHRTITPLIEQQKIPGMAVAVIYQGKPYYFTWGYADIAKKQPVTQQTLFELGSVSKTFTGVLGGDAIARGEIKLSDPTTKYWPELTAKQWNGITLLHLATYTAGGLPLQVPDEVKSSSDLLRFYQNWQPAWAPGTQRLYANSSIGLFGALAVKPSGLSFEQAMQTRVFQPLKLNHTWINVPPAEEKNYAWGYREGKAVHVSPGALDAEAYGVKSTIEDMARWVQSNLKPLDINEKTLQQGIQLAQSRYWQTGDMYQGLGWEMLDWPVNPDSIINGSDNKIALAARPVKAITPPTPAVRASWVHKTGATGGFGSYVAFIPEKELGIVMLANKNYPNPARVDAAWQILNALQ
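AmpC (5.3 nM in the dispensed reagent) in 20 mM phosphate pH 7.0 with 0.01% (detergent screen) or 0.0001% Triton X-100 was preincubated with compounds for 15 min at room temperature. Nitrocefin was then added from an 800 uM solution, and hydrolysis was followed at 480 nm.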
Sm TGR block: qHTS Assay for the Inhibitors of Schistosoma Mansoni Peroxiredoxins | Schistosoma mansoni thioredoxin glutathione reductase (TGR), Q962Y6 | purified TGR, DTNB reduction, TNB absorbance 405 nm | Potency, µM (top dose mostly 114 µM), for inactives: at the top dose activity change, negative = inhibition, usual class: inhibitors | 360,000 compounds, 3% hits | AID 485364, 2010; also: % is scaled to controls: 0 for no effect and ±100 for the full control effect; nearly all actives have a fitted effect of over 60% in size
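First, TGR (20 nM dispensed) and NADPH were mixed with compound. Second, a 15 min room-temperature incubation followed. Third, further NADPH and then DTNB were added to start the reaction. Finally, TNB absorbance was monitored kinetically.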
Pf growth 48h: Primary qHTS for delayed death inhibitors of the malarial parasite plastid, 48 hour incubation. 310,000 compounds, 5.9% hits. AID 504832, 2011. P. falciparum luciferase growth in erythrocytes, 48 h. Potency, µM (series often up to 28.7 µM), for the others: at the highest dose activity change, negative = inhibition, actives largely listed as inhibitors; also: % is scaled to controls: 0 for no effect and ±100 for the full control effect
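A one-generation exposure of luciferase-tagged malaria parasites in RPMI 1640/Albumax erythrocyte culture, 37 C and 5% CO2. Inhibition is inferred from decreased luminescence after adding detection reagent.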
SARS PLpro yeast: qHTS of Yeast-based Assay for SARS-CoV PLP; S. cerevisiae expressing SARS-CoV PLpro, growth rescue; Potency, µM (titrated, usually from 32.9 µM), without a hit: at the top dose activity, positive = growth rescue, hits mostly activators; 330,000 compounds, 0.19% hits; AID 485353, 2010; calls by dose curve; also: 0% is about no effect; nearly all actives have a fitted effect of over 55% in size
Pf growth 96h: Primary qHTS for delayed death inhibitors of the malarial parasite plastid, 96 hour incubation; P. falciparum luciferase reporter growth, 96 h; Potency, µM (titrated, usually from 28.7 µM), for inactives: at the highest dose activity change, negative = inhibition, actives largely listed as inhibitors; 320,000 compounds, 6.9% hits; AID 504834, 2011; also: % is scaled to controls: 0 for no effect and ±100 for the full control effect
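Compounds incubated with erythrocytes infected by luciferase-expressing P. falciparum (2% hematocrit, 0.05% parasitemia final) for 96 hours, 37 C in 5% CO2. Growth inhibition scored as decreased luciferase luminescence.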
AmpC inh no detg: qHTS Inhibitors of AmpC Beta-Lactamase (assay without detergent). P00811. AmpC nitrocefin hydrolysis, absorbance 480 nm, 0.0001% Triton. Potency, µM (series often up to 57.1 µM), for inactives: top-dose activity change, negative = inhibition, hits mostly inhibitors. 330,000 compounds, 0.52% hits. AID 485341, 2010;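 also: plate controls were no compound for no effect and no enzyme for full effect; nearly all actives have a fitted effect of over 20% in size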
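AmpC (5.3 nM in the dispensed reagent) in 20 mM phosphate pH 7.0 with 0.01% (detergent screen) or 0.0001% Triton X-100 was preincubated with compounds for 15 min at room temperature. Nitrocefin was then added from an 800 uM solution, and hydrolysis was followed at 480 nm.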
* marks the source's active call; other numbers are inactive results; ? = inconclusive; . = no result shown; ! = a repeat was not active; [ ] = remark or other dose. Hits are enriched below; roughly 12% of the tested compounds scored in any of these assays. Unless noted, calls follow the shape of the dose curve; as a rule, active = well fitted curve in the direction sought with a large enough effect; inconclusive = small, poorly fitted or top-dose-only effect, or another doubt; inactive = no such curve, though single readings can be large; an effect the other way counts as inactive or inconclusive. Potency is read from the fitted curve at half-maximal effect.

SMILES	AmpC inh detg	Sm TGR block	Pf growth 48h	SARS PLpro yeast	Pf growth 96h	AmpC inh no detg
Cc1ccccc1NC(=S)NC(=O)c1cc(-c2ccccc2)nc2ccccc12	-6%	12%	?	-2%	9.3µM*	-35%
O=C(NCCc1nc2ccccc2[nH]1)c1ccco1	?	8%	31%	9%	-9%	-4%
COC(=O)c1c(CSc2ccc(Cl)cc2)noc1C(=O)NCc1ccco1	-13%	0%	6%	2%	-1%	-35%
Cc1cc2ncn(C(=O)N3CCCCC3)c2cc1C	?	-1%	8%	0%	13µM*	-5%
CCOc1ccc(C(O)(CCC(C)C)C(CN2CCOCC2)c2ccccc2)cc1 (centres undefined)	-18%	1%	7.4µM*	-6%	12%	214%
Cc1ccc2onc(CNC(=O)N(C)Cc3ccccc3)c2c1	?	-3%	.	.	.	.
Cc1cccc(OCc2nc3c4c(ncn3n2)-c2ccccc2CC42CCCC2)c1	-11%	0%	-7%	10%	?	-28%
O=C(NCC(=O)N(c1ccccc1)C(C(=O)NC1CCCC1)c1cccnc1)c1cccs1 (centres undefined)	-13%	?	-13%	2%	14%	-6%
Cc1cccc(CSCc2ccc(C(=O)NC(C)C)o2)c1	0%	?	2%[0.00184 µM]	-1%	3.7µM*	-4%
O=S(=O)(c1ccc(OCC(O)CN2CCC(Cc3ccccc3)CC2)cc1)N1CCOCC1 (centres undefined)	-6%	-10%	12µM*	1%	?	81%
Cc1ccc(-c2cc(C(=O)N3CCN(c4ccc(F)cc4)CC3)c3ccccc3n2)o1	4%	45µM*	-2%	-17%	?	19%
O=c1[nH]c(C2CCN(S(=O)(=O)c3ccc([N+](=O)[O-])cc3)CC2)nc2c1nnn2Cc1ccccc1	-4%	-7%	5.2µM*	0%	0.15µM*	0%
O=C(c1cc(-c2ccccc2Cl)nc2ccccc12)N1CCN(c2ccccn2)CC1	.	.	.	3%	.	-15%
CC(=O)Nc1ccc(S(=O)(=O)N(C)c2ccc(OCC(=O)Nc3ccccc3C(C)=O)cc2)cc1	-7%	2%	?	-1%	?	21%
O=C(CSc1nnnn1-c1cccc(O)c1)NC1CC1	-4%	0%	8%	-1%	?	2%
COc1cccc2sc(N3CCN(C(=O)c4ccc([N+](=O)[O-])o4)CC3)nc12	-2%	?	0.83µM*	9%	0.74µM*	156%
CCOc1ccc(-c2nnc3sc(COc4ccccc4)nn23)cc1	6%	-1%	-9%	-2%	12µM*	-21%
CC1CCN(Cc2c(C(=O)N/N=C/c3ccc(C(C)C)cc3)nnn2-c2nonc2N)CC1	-10%	-6%	?	-1%	1.7µM*	-15%
Cc1cc(SCC(=O)Nc2cccc(S(=O)(=O)N3CCOCC3)c2)nc2ccccc12	-6%	-4%	-30%	-1%	?	0%
CN(Cc1cc(=O)n2ccsc2n1)C1CCCCC1	0%	32µM*	18%[1.15 µM]	0%	-25%	-31%
BrC(=C\c1ccccc1)/C=N/Nc1nc2ccccc2[nH]1	-2%	20µM*	-97%	-17%	?	-37%
CSCC[C@H](NC(=O)OCc1ccccc1)C(=O)O	1%	-10%	13%	2%	.	-19%
O=C(CCl)Nc1ccc2c(c1)OCO2	-6%	16µM*	?	28%	15µM*	-23%
CCO[C@H]1O[C@@H]([C@H](COCc2ccccc2)OCc2ccccc2)[C@@H](OCc2ccccc2)[C@H]1O	.	.	6.4µM*	.	4.5µM*	.
CCOC(=O)N1CCC(NC(=O)CS(=O)(=O)Cc2nc(-c3ccccc3C)oc2C)CC1	?	45µM*	-4%	-11%	?	122%
SMILES	AmpC inh detg	Sm TGR block	Pf growth 48h	SARS PLpro yeast	Pf growth 96h	AmpC inh no detg
CCN(C(=O)c1cc2c(Cl)nc3ccc(C)cc3c2s1)c1cc(OC)ccc1OC	6%	1%	.	.	.	.
CC(=O)c1ccc(OCC(O)CN(C)Cc2cccs2)cc1 (centres undefined)	7%	9%	9%	5%	1%	-4%
Cc1ccc(NC(=O)Cn2cc(S(=O)(=O)NC(C)C)c(S(=O)(=O)NC(C)C)c2)cc1Cl	-2%	1%	.	.	.	.
COc1ccc(C(=O)NCCc2c[nH]c3ccccc23)cc1[N+](=O)[O-]	-13%	-3%	0%	0%	13µM*	-29%
Cn1cccc1C(=O)NCc1ccccn1	-13%	-1%	1%	0%	27%	-1%
CCOC(=O)N1CCC(c2cc(=O)n3[nH]c(C)c(-c4ccc(F)cc4)c3n2)CC1	?	-1%	?	-4%	-22%	25µM*
C/C=C1/NN(CCCN2CCN(c3cccc(Cl)c3)CC2)C(=O)N1CCOc1ccccc1	.	.	-18%	.	-16%	.
CN1CCN(CCCNC(=O)C2CC(=O)N(C3CCCCC3)C2)CC1 (centres undefined)	-13%	2%	15%	0%	0%	-16%
Cc1ccc(NC(=O)c2cc(N3C(=O)C=CC3=O)ccc2N2CCOCC2)cc1	2%	0.71µM*	-2%	-6%	4%	-3%
COc1ccc(C2=NOC(C(=O)NCc3ccc(F)cc3)C2)cc1OC (centres undefined)	?	-13%	-28%	3%	2.3µM*	-6%
CN1CCN(c2ncnc3scc(-c4ccccc4Cl)c23)CC1	-11%	-15%	?	-6%	5.9µM*	33%
O=S(=O)(NCC(c1ccco1)N1CCOCC1)c1ccc(Cl)cc1 (centres undefined)	3%	5%	5%	-6%	?	-22%
COc1ccc(-n2c(SCC(=O)N3CCC(C)CC3)nc3c([nH]c4ccccc43)c2=O)cc1	-4%	1%	.	.	.	.
CC(C)CCNC(=O)c1c(CSc2ccccc2)noc1C(=O)NCc1ccccc1	-4%	16%	?	1%	13µM*	-27%
COP(=O)(OC)C(Nc1ccc(C)cc1)c1ccc([N+](=O)[O-])cc1 (centres undefined)	?	1%	41%	11%	24%	-7%
